For 18 compounds, viability results are on record in PubChem BioAssay.

Values without a mark were called inactive. The source made the active and inactive calls.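 How the source made its calls: active means normalized viability below 100% at a tested concentration; inactive means the rest.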

A word on the viability: it is a read-out of living cells in per cent, often relative to untreated cells.

One test is described as follows: drug combination growth inhibition, ovarian cancer – cell-based, oncology-focused library, rucaparib conditional, profiling panel (AID 1508598). As to conditions: patient-derived ovarian cancer cells, CellTiter-Glo viability, 144 h; at 5 µM; OCI-C5x cells; with rucaparib 10 µM; active compounds read low; 100% = cells with rucaparib alone. (ATP-based viability assays read luminescence as a measure of living cells.)
On to `N[C@@H]1CCCN(c2c(/C=C3\SC(=O)NC3=O)cccc2-c2ccccc2)C1`, for which the viability was 115%.

Take `C[C@@H]1C[C@H]2[C@@H]3CCC4=CC(=O)C=C[C@]4(C)[C@]3(F)[C@H](O)C[C@]2(C)[C@]1(O)C(=O)CO`: the viability is 117%.

In the case of `Cc1cc2c(C(=O)NC[C@H](C)c3ccccc3)c(O)c(O)cc2c(O)c1-c1c(C)cc2c(C(=O)NC[C@H](C)c3ccccc3)c(O)c(O)cc2c1O`, the viability was 15.2% (active).

Consider `Nc1nc(F)nc2c1ncn2[C@H]1O[C@H](CO)[C@@H](O)[C@@H]1O`, for which the viability was 79.6% (active).

In the case of `COc1cccc2c1C(=O)c1c(O)c3c(c(O)c1C2=O)C[C@@](O)(C(=O)CO)C[C@H]3O[C@H]1C[C@H](N)[C@@H](O)[C@H](C)O1`, the viability was 8.09% (active).

Regarding `C=C1/C(=C/C=C2\CCC[C@@]3(C)[C@H]2CC[C@H]3[C@H](C)/C=C/[C@@H](C)C(C)C)C[C@H](O)C[C@@H]1O`, the viability is 120%.

Turning to `CO[C@H]1C[C@H]2CC[C@@H](C)[C@@](O)(O2)C(=O)C(=O)N2CCCC[C@H]2C(=O)O[C@H]([C@H](C)C[C@@H]2CC[C@H](OP(C)(C)=O)[C@H](OC)C2)CC(=O)[C@H](C)/C=C(\C)[C@@H](O)[C@@H](OC)C(=O)[C@H](C)C[C@H](C)/C=C/C=C/C=C/1C`, the viability is 114%.

As to `C=CCNC1=C2C[C@@H](C)C[C@H](OC)[C@H](O)[C@@H](C)/C=C(\C)[C@H](OC(N)=O)[C@@H](OC)/C=C\C=C(\C)C(=O)NC(=CC1=O)C2=O`, the viability was 8.53% (active).

`CC[C@]1(O)C[C@@H]2CN(CCc3c([nH]c4ccccc34)[C@@](C(=O)OC)(c3cc4c(cc3OC)N(C=O)[C@@H]3C45CCN4CC=C[C@](CC)([C@H]45)[C@H](OC(C)=O)[C@]3(O)C(=O)OC)C2)C1` (stereo partly specified): the viability is 41.7% (active).

Take `COc1cccc2c1C(=O)c1c(O)c3c(c(O)c1C2=O)C[C@@](O)(C(C)=O)C[C@H]3O[C@H]1C[C@H](N)[C@H](O)[C@H](C)O1`: the viability was 2.96% (active).

`CCOc1ccc(Cc2cc([C@@H]3O[C@H](CO)[C@@H](O)[C@H](O)[C@@H]3O)ccc2Cl)cc1`: the viability is 110%.

As to `CC(=O)[C@]1(O)Cc2c(O)c3c(c(O)c2[C@H](O[C@H]2C[C@H](N)[C@H](O)[C@H](C)O2)C1)C(=O)c1ccccc1C3=O`, the viability was 3.72% (active).

For the compound `CCC1=CC2CN(C1)Cc1c([nH]c3ccccc13)[C@@](C(=O)OC)(c1cc3c(cc1OC)N(C)[C@H]1[C@@](O)(C(=O)OC)[C@H](OC(C)=O)[C@]4(CC)C=CCN5CC[C@@]31[C@H]54)C2` (stereo partly specified), the viability is 36.1% (active).

As to `CC(=O)O[C@H]1C(=O)[C@@]2(C)C([C@H](OC(=O)c3ccccc3)[C@]3(O)C[C@H](OC(=O)[C@H](O)[C@@H](NC(=O)c4ccccc4)c4ccccc4)C(C)=C1C3(C)C)[C@]1(OC(C)=O)CO[C@@H]1C[C@H]2O` (stereo partly specified), the viability is 24.5% (active).

In the case of `CO[C@H]1C[C@H]2CC[C@@H](C)[C@@](O)(O2)C(=O)C(=O)N2CCCC[C@H]2C(=O)O[C@H]([C@H](C)C[C@@H]2CC[C@H](OC(=O)C(C)(CO)CO)[C@H](OC)C2)CC(=O)[C@H](C)/C=C(\C)[C@@H](O)[C@@H](OC)C(=O)[C@H](C)C[C@H](C)/C=C/C=C/C=C/1C`, the viability is 93.4% (active).

For `CO[C@H]1/C=C\C=C(\C)C(=O)NC2=CC(=O)C(NCCN(C)C)=C(C[C@@H](C)C[C@H](OC)[C@H](O)[C@@H](C)/C=C(\C)[C@@H]1OC(N)=O)C2=O`, the viability was 8.19% (active).

`CC(C)(C(=O)NCC(F)(F)C(F)(F)F)C(=O)N[C@H]1C(=O)Nc2ccccc2-c2ccccc21`: the viability was 117%.

For `CC1(C)O[C@@H]2C[C@H]3[C@@H]4CCC5=CC(=O)C=C[C@]5(C)[C@]4(F)[C@H](O)C[C@]3(C)[C@@]2(C(=O)CO)O1`, the viability is 109%.

The test is the same for the next values; noted with them: patient-derived ovarian cancer cells, CellTiter-Glo viability, 144 h; at 5 µM; OCI-C5x cells; without rucaparib; active compounds read low.
Turning to `N[C@@H]1CCCN(c2c(/C=C3\SC(=O)NC3=O)cccc2-c2ccccc2)C1`, the viability was 119%.

With `C[C@@H]1C[C@H]2[C@@H]3CCC4=CC(=O)C=C[C@]4(C)[C@]3(F)[C@H](O)C[C@]2(C)[C@]1(O)C(=O)CO`, the viability was 108%.

Turning to `Cc1cc2c(C(=O)NC[C@H](C)c3ccccc3)c(O)c(O)cc2c(O)c1-c1c(C)cc2c(C(=O)NC[C@H](C)c3ccccc3)c(O)c(O)cc2c1O`, the viability is 17.1% (active).

Regarding `Nc1nc(F)nc2c1ncn2[C@H]1O[C@H](CO)[C@@H](O)[C@@H]1O`, the viability was 11.9% (active).

For `COc1cccc2c1C(=O)c1c(O)c3c(c(O)c1C2=O)C[C@@](O)(C(=O)CO)C[C@H]3O[C@H]1C[C@H](N)[C@@H](O)[C@H](C)O1`, the viability was 2.52% (active).

Turning to `C=C1/C(=C/C=C2\CCC[C@@]3(C)[C@H]2CC[C@H]3[C@H](C)/C=C/[C@@H](C)C(C)C)C[C@H](O)C[C@@H]1O`, the viability is 111%.

For the compound `CO[C@H]1C[C@H]2CC[C@@H](C)[C@@](O)(O2)C(=O)C(=O)N2CCCC[C@H]2C(=O)O[C@H]([C@H](C)C[C@@H]2CC[C@H](OP(C)(C)=O)[C@H](OC)C2)CC(=O)[C@H](C)/C=C(\C)[C@@H](O)[C@@H](OC)C(=O)[C@H](C)C[C@H](C)/C=C/C=C/C=C/1C`, the viability is 102%.

With `C=CCNC1=C2C[C@@H](C)C[C@H](OC)[C@H](O)[C@@H](C)/C=C(\C)[C@H](OC(N)=O)[C@@H](OC)/C=C\C=C(\C)C(=O)NC(=CC1=O)C2=O`, the viability is 8.44% (active).

Turning to `CC[C@]1(O)C[C@@H]2CN(CCc3c([nH]c4ccccc34)[C@@](C(=O)OC)(c3cc4c(cc3OC)N(C=O)[C@@H]3C45CCN4CC=C[C@](CC)([C@H]45)[C@H](OC(C)=O)[C@]3(O)C(=O)OC)C2)C1` (stereo partly specified), the viability was 24.9% (active).

With `COc1cccc2c1C(=O)c1c(O)c3c(c(O)c1C2=O)C[C@@](O)(C(C)=O)C[C@H]3O[C@H]1C[C@H](N)[C@H](O)[C@H](C)O1`, the viability is 1.85% (active).

Regarding `CCOc1ccc(Cc2cc([C@@H]3O[C@H](CO)[C@@H](O)[C@H](O)[C@@H]3O)ccc2Cl)cc1`, the viability is 121%.

Consider `CC(=O)[C@]1(O)Cc2c(O)c3c(c(O)c2[C@H](O[C@H]2C[C@H](N)[C@H](O)[C@H](C)O2)C1)C(=O)c1ccccc1C3=O`, for which the viability is 3.03% (active).

On to `CCC1=CC2CN(C1)Cc1c([nH]c3ccccc13)[C@@](C(=O)OC)(c1cc3c(cc1OC)N(C)[C@H]1[C@@](O)(C(=O)OC)[C@H](OC(C)=O)[C@]4(CC)C=CCN5CC[C@@]31[C@H]54)C2` (stereo partly specified), for which the viability is 22.2% (active).

Take `CC(=O)O[C@H]1C(=O)[C@@]2(C)C([C@H](OC(=O)c3ccccc3)[C@]3(O)C[C@H](OC(=O)[C@H](O)[C@@H](NC(=O)c4ccccc4)c4ccccc4)C(C)=C1C3(C)C)[C@]1(OC(C)=O)CO[C@@H]1C[C@H]2O` (stereo partly specified): the viability is 24.4% (active).

`CO[C@H]1C[C@H]2CC[C@@H](C)[C@@](O)(O2)C(=O)C(=O)N2CCCC[C@H]2C(=O)O[C@H]([C@H](C)C[C@@H]2CC[C@H](OC(=O)C(C)(CO)CO)[C@H](OC)C2)CC(=O)[C@H](C)/C=C(\C)[C@@H](O)[C@@H](OC)C(=O)[C@H](C)C[C@H](C)/C=C/C=C/C=C/1C`: the viability is 88% (active).

`CO[C@H]1/C=C\C=C(\C)C(=O)NC2=CC(=O)C(NCCN(C)C)=C(C[C@@H](C)C[C@H](OC)[C@H](O)[C@@H](C)/C=C(\C)[C@@H]1OC(N)=O)C2=O`: the viability is 4.12% (active).

Regarding `CC(C)(C(=O)NCC(F)(F)C(F)(F)F)C(=O)N[C@H]1C(=O)Nc2ccccc2-c2ccccc21`, the viability is 108%.

As to `CC1(C)O[C@@H]2C[C@H]3[C@@H]4CCC5=CC(=O)C=C[C@]5(C)[C@]4(F)[C@H](O)C[C@]3(C)[C@@]2(C(=O)CO)O1`, the viability is 99.9% (active).
